D2 antagonist: HTS Assay for Allosteric Antagonists of the Human D2 Dopamine Receptor: Primary Screen for Antagonists | 340,000 compounds, 2% hits | HEK293 TREx D2 cells, calcium flux, dopamine EC80 | AID 485344, 2010 | inhibition, % at 10 µM; in the data active means inhibition above about 30%; inactive means below that, where a call was filed; further: 0% is about no effect
Target sequence (P14416 whole entry, looked up): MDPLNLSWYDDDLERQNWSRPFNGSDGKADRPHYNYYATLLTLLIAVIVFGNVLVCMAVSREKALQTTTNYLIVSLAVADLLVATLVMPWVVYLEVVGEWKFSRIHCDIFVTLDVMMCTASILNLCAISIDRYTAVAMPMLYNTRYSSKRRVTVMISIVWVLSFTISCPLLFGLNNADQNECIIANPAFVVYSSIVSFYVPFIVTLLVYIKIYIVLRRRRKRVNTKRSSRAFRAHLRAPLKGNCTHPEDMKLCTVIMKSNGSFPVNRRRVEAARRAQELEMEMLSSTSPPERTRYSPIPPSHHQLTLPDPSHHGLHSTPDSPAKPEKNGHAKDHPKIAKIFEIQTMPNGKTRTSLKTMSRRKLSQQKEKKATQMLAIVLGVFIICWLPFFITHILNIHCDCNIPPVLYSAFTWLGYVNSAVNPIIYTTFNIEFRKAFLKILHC
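Calcium flux kinetic readout in an inducible HEK293 TREx D2 line plated overnight at 30 C. After 180 s compound exposure, an EC80 dopamine challenge follows with another 180 s kinetic read to detect antagonism.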
D2 PAM-1: Beta-Arrestin HTS for Positive Allosteric Modulators of the Human D2 Dopamine Receptor: Potentiators. 360,000 compounds, 0.23% hits. D(2) dopamine receptor (Homo sapiens), P14416. DiscoveRx D2 beta-arrestin cells, luminescence, 90 min; 100% = 57 uM dopamine signal. potentiation, % (concentration not given with the values). AID 624464, 2012; in the data active means potentiation above about 50%; inconclusive means mostly about 30% to 49%
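PathHunter D2 cells, attached overnight at 37 deg C, received compound in DMSO plus dopamine at EC20 (50 nM final) for 90 min at 37 deg C. Beta-arrestin recruitment was read as luminescence after 1 h with detection reagent at ambient temperature.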
D2 ag-1: Beta-Arrestin HTS for Positive Allosteric Modulators of the Human D2 Dopamine Receptor: Agonists. DiscoveRx PathHunter D2 beta-arrestin, luminescence, 90 min; 100% = 57 uM dopamine signal. activation, % (no concentration beside the values). D(2) dopamine receptor (Homo sapiens), P14416. 360,000 compounds, 0.084% hits; in the data active means activation above about 40%; inconclusive means between about 15% and that limit
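Agonist mode: compounds alone added to overnight-plated D2 PathHunter cells for 90 min at 37 C, with 57 uM final dopamine (EC100) defining full response. Beta-arrestin recruitment detected by chemiluminescent reagent, read after 1 h at ambient temperature.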
D2 ag-2: HTS Assay for Allosteric Agonists of the Human D2 Dopamine Receptor: Primary Screen for Agonists | 340,000 compounds, 0.53% hits | activation, % at 2 µM | HEK293 T-REx D2 cells, calcium flux agonist mode | D(2) dopamine receptor (Homo sapiens), P14416;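 active means activation over 3 SD above normal in the single-dose calcium agonist read, cut at about 30% in these data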; further: 0% is about no effect
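HEK293 Trex D2 cells, tetracycline-induced, o/n 30 C 5% CO2; no-wash Ca dye, RT 30–90 min; 10-cycle baseline, 23 nl cpd added, kinetic Ca read 180 s; agonist hits = positive Ca response.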
D2 PAM-2: HTS Assay for Positive Allosteric Modulators of the Human D2 Dopamine Receptor: Primary Screen for Potentiators | D(2) dopamine receptor (Homo sapiens), P14416 | HEK293 T-REx D2, calcium flux, EC20 dopamine potentiation | potentiation, % at 10 µM | 340,000 compounds, 0.34% hits | AID 485347, 2010;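 active means potentiation over 3 SD above the plate norm, cut at about 30% in these data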; further: 0% is about no effect
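Primary screen. Calcium kinetics in induced HEK293 T-REx D2 cells: compound pre-addition 180 s, EC20 dopamine, 180 s more.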
Starred values were filed as active, the others as inactive; u = inconclusive; x = not tested or not shown. In the library only some 2.4% were active in any assay of this set; here they are far more common.

SMILES	D2 antagonist	D2 PAM-1	D2 ag-1	D2 ag-2	D2 PAM-2
COc1ccccc1/C=C/C(=O)NCCC1=CCCCC1	35*	-15	-5	-1	-24
CCN1C(=O)c2cccc3c(S(=O)(=O)N4CCC(C)CC4)ccc1c23	37*	1	-3	-1	-4
CC(C)NCC(O)c1ccc(O)c(O)c1 (centres undefined)	17	-2	-1	5	33*
Cc1ccccc1-c1noc(-c2ccccc2C(=O)N2CCCC2)n1	-22	-8	-2	-1	7
Cc1cc(C)cc(NC(=O)NCC(O)COc2ccc([N+](=O)[O-])cc2)c1 (centres undefined)	38*	-11	-1	-2	-19
Cc1ccc(NC(=O)Cn2nnc3ccccc3c2=O)cc1C	2	-13	-6	0	-1
COc1ccc(CNCc2ccccc2C(F)(F)F)cc1	-15	-2	-4	-3	-4
CN(C)S(=O)(=O)c1ccc(N2CCCC2)c(C(=O)NNC(=O)COc2ccccc2Cl)c1	20	-16	-2	-1	3
O=C(CSc1nc2c(sc3ccccc32)c(=O)n1CCCN1CCCC1)NCC1CCCO1 (centres undefined)	12	-36	0	1	41*
CCOc1cc(N2CCOCC2)c(OCC)cc1NC(=O)CSc1cccc[n+]1[O-]	x	57*	2	x	x
COc1ccccc1OCC(O)CN1CCN(C(=O)c2ccccc2)CC1 (centres undefined)	3	-27	-3	33*	-12
COc1ccc(S(=O)(=O)N(CC(=O)Nc2ccc(C)cc2)c2ccc(C)cc2)cc1OC	x	x	x	1	-2
O=C(CN1C(=O)NC2(CCCCCC2)C1=O)Nc1ccc(Br)cc1Br	37*	2	-1	0	16
O=C1c2ccccc2C(c2nc3ccccc3[nH]2)N1c1ccccn1 (centres undefined)	x	1	7	x	x
COc1ccc(NC2=C(C(C)=O)C(c3ccc(OC)cc3)C(C(C)=O)C(C)(O)C2)cc1 (centres undefined)	6	-4	5	0	14
O=C(COc1ccccc1F)NC1CCN(Cc2ccccc2)CC1	48*	-25	-3	0	-15
COc1ccc(/C(N)=N/OC(=O)c2ccc(C)c([N+](=O)[O-])c2)cc1	0	132*	u	0	-1
COc1cccc(-c2nn(C)c3sc(C(=O)NCCCN(C)Cc4ccccc4)cc23)c1	33*	-36	7	-2	-23
CCc1nnc(NC(=O)c2ccc(S(=O)(=O)N3CCCC(C)C3)cc2)s1 (centres undefined)	0	-3	-2	-1	35*
O=C1C(NS(=O)(=O)c2cccs2)=C(N2CCN(Cc3ccccc3)CC2)C(=O)c2ccccc21	39*	-18	7	-1	-23
CCOc1ccc(-c2cn3c(n2)sc2cc(C(=O)N4CCCC(C)C4)ccc23)cc1 (centres undefined)	x	x	x	0	-21
N#Cc1c2c(c(NCc3ccco3)n3c1nc1ccccc13)CCC2	0	-2	-2	0	4
CCCc1nnc(SCC(=O)N2CCCC2)n1Cc1ccco1	5	0	0	40*	-15
Cn1c(CCC(=O)O)nc2cc(S(=O)(=O)N3CCCCC3)ccc21	33*	-3	6	0	19
N/C(=N\OC(=O)c1cccc(Br)c1)c1ccc([N+](=O)[O-])cc1	1	14	51*	-1	-7
SMILES	D2 antagonist	D2 PAM-1	D2 ag-1	D2 ag-2	D2 PAM-2
Cc1cc2nc3s/c(=C/c4ccc(-c5ccccc5C(=O)O)o4)c(=O)n3c2cc1C	34*	-11	-7	70*	-6
Cn1c(-c2nonc2NC(=O)c2ccc(C(C)(C)C)cc2)nc2ccccc21	44*	x	x	1	2
COc1cccc(S(=O)(=O)Nc2cccc(C(=O)N3CCOCC3)c2)c1	36*	-17	-4	0	1
O=C(CSc1ccccc1C(=O)O)NCc1ccc(Cl)cc1	-12	-5	-6	-1	-2
Cc1ccc(S(=O)(=O)N2CCCC2)cc1C(=O)O	-7	1	-2	-1	1
C=C(C)Cn1c(SCC(=O)O)nnc1-c1ccccc1	-6	-1	1	-1	5
C=CCN(c1ccccc1OC)S(=O)(=O)c1cccc(C(=O)OCC(=O)c2c[nH]c3ccccc23)c1	-11	2	1	-1	-18
COc1ccc(C)cc1NC(=O)CN(C)S(=O)(=O)c1ccc2[nH]c(=O)oc2c1	x	x	x	1	-8
C=CCNC(=S)NNC(=O)C(CCC(C)C)CC(C)O (centres undefined)	45*	2	2	0	-12
CCn1c(=O)cc(SCC(=O)NCCCN2CCC(C)CC2)c2ccccc21	-1	-8	1	0	-18
COc1ccc(Cn2c(C)nc3oc4cc(OC)ccc4c(=O)c3c2=O)cc1	72*	-38	-6	0	-11
CCCN(CCC)C(=O)CSc1ncccc1C(=O)O	3	-17	0	38*	-19
CCOC(=O)C1CCCN(Cc2ccc(-c3ccccc3)cc2)C1 (centres undefined)	58*	-80	-3	2	-16
C#Cc1ccc(CN2CCC(Oc3ccc(C(=O)NCc4ccccn4)cc3)CC2)cc1	36*	-31	-3	0	-19
CCOc1ccc(CCNC(=O)C2CCN(C(=O)N3CC(CC)Oc4ccc(C)cc43)CC2)cc1 (centres undefined)	x	x	x	2	-5
COc1ccc2ccccc2c1CNC(C)CCc1ccccc1 (centres undefined)	30*	-23	5	20	-16
S=C1NC2(CCCCC2)Cc2ccccc21	32*	-6	-2	-1	-6
CCCN1CCCc2cc(CN)ccc21	9	50*	4	0	-9
CCc1cccc(NC(=O)C2CCC(CNS(=O)(=O)c3csc(C(N)=O)c3)CC2)c1 (centres undefined)	x	x	x	x	-1
COc1ccc(C(=O)CCN2CCCCCC2)cc1	-7	-14	-2	3	-8
O=[N+]([O-])c1cc(-c2nc(-c3cccnc3)no2)ccc1NCc1ccccc1	x	x	x	0	-4
CC(C)Sc1nc(N)c2c3c(sc2n1)CN(C)CC3	-7	-10	-7	0	-5
CC(=O)N/N=C(\C)C1COc2ccccc2O1 (centres undefined)	-2	-3	0	0	1
